Source: PubChem (National Center for Advancing Translational Sciences (NCATS))
In the library only some 19% were active in any assay of this set; here they are far more common.
HT1080 IDH1KD tx: toxicity to HT-1080 IDH1 knockdown cells (counter line) | Potency, µM (highest dose often 46.1 µM), for the others: at the top dose activity, negative = toxicity, usual class: cytotoxic | AID 686971 | HT-1080 IDH1 knockdown viability, ATP luminescence, 48 h | actives 2% (n = 360,000);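 also: 0% = DMSO wells and -100% = cell-free medium wells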
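In this qHTS, HT-1080 cells depleted of IDH1 are exposed for 48 h at 37 °C to compound titrations. Toxicity is scored from CellTiter-Glo luminescence, with DMSO as full viability and medium alone as none.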
HT1080-NT tox: kills 2HG-producing HT-1080-NT fibrosarcoma cells | HT-1080-NT fibrosarcoma viability, CellTiter-Glo ATP luminescence, 48 h | Potency, µM (doses to about 46.1 µM), for the others: at the top dose activity, negative = less viability, most hits filed as cytotoxic | actives 1.6% (n = 360,000);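 also: NT is the 2HG producing partner of a matched IDH1 knockdown line; 0% = DMSO-treated cells and -100% = media-only wells without cells; nearly all actives have a fitted effect of over 55% in size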
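Luminescent CellTiter-Glo readout after 48 hours of compound exposure at 37 degrees C defined viability of HT-1080-NT cells. Activity was normalized to DMSO wells and cell-free media wells; concentration-response curves were fitted and assigned curve classes.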
DT40 TDP1 CPT: growth inhibition of DT40 Tdp1-/-;hTDP1 cells with camptothecin (screen for TDP1 inhibitors); chicken DT40 Tdp1-/-;hTDP1 cells + 20 nM CPT, ATP luminescence, 48 h; Potency, µM (series often up to 46.2 µM), without a hit: at the top dose activity change, negative = growth inhibition, actives largely listed as inhibitors; actives 12% (n = 420,000); also: nearly all actives have a fitted effect of over 55% in size
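Chicken DT40 Tdp1-/- cells complemented with human TDP1, 400 cells/well, exposed to compounds plus 20 nM camptothecin for at least 48 h at 37 C; viability read as ATP content by CellTiter-Glo luminescence.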
KB-3-1 cytotox: kills parental KB-3-1 adenocarcinoma cells; KB-3-1 viability, CellTiter-Glo ATP luminescence, 72 h; Potency, µM (doses to about 46.1 µM), actives largely listed as cytotoxic; actives 1.4% (n = 400,000); AID 1347075; also: nearly all actives have a fitted effect of over 60% in size
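Parental KB-3-1 adenocarcinoma cells in phenol-red-free DMEM with 10% FBS were pin-treated with compounds at several concentrations, incubated 72 h at 37 °C, and viability read by CellTiter-Glo luminescence; concentration-effect curves were fitted after normalization.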
KB-V1 cytotox: kills drug-selected multidrug resistant KB-V1 cells; KB-V1 MDR cells viability, CellTiter-Glo, 72 h; Potency, µM (doses to about 46.1 µM), hits mostly cytotoxic; actives 3.4% (n = 400,000); AID 1347076; also: nearly all actives have a fitted effect of over 60% in size
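Cells of the MDR subline KB-V1 are plated, dosed with compound at multiple concentrations, and incubated 72 h at 37 degrees C; CellTiter-Glo is then added and luminescence read after 10 min.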
DT40 TDP1 no CPT: qHTS for Inhibitors of human tyrosyl-DNA phosphodiesterase 1 (TDP1): qHTS in cells in absence of CPT; DT40 Tdp1-/- hTDP1 cells, no CPT, ATP luminescence, 48 h; Potency, µM (highest dose often 46.2 µM), for inactives: top-dose activity change, negative = growth inhibition, most hits filed as inhibitors; actives 15% (n = 420,000); AID 686978, 2013; also: nearly all actives have a fitted effect of over 55% in size
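Compound effects on proliferation are scored in DT40 Tdp1-/-;hTDP1 cells in the absence of CPT. ATP levels (CellTiter-Glo luminescence) are recorded after a ≥48 hr, 37 °C incubation.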
Active calls of the source: *. Calls follow the shape of the dose curve; as a rule, active = well fitted curve in the direction sought with a large enough effect; inconclusive = small, poorly fitted or top-dose-only effect, or another doubt; inactive = no such curve, though single readings can be large; an effect the other way counts as inactive or inconclusive. Unless noted, % is scaled to controls: 0 for no effect and ±100 for the full control effect; potency is read from the fitted curve at half-maximal effect.

CCc1cc(=O)oc2cc(C)cc(OC(C)C(=O)NCCCN3CCCC3=O)c12 (configuration not stated) was read as HT1080 IDH1KD tx 3%, HT1080-NT tox 8%, DT40 TDP1 CPT -12%, KB-3-1 cytotox inactive, KB-V1 cytotox inconclusive and DT40 TDP1 no CPT 19%.
`C/C=C\C(=O)Nc1cccc(C2=NOC3(C2)C[C@@H](C(N)=O)N(C(=O)CC(c2ccccc2)c2ccccc2)C3)c1` (some centres not stated) gave HT1080 IDH1KD tx -2%, HT1080-NT tox 0%, DT40 TDP1 CPT inconclusive, KB-3-1 cytotox inactive, KB-V1 cytotox inactive and DT40 TDP1 no CPT 16µM*.
`CC(C)NC(=O)C1(C)CCCN1Cc1ccccc1` (configuration not stated) gave HT1080 IDH1KD tx 4%, HT1080-NT tox 23%, DT40 TDP1 CPT -30%, KB-3-1 cytotox inactive, KB-V1 cytotox inactive and DT40 TDP1 no CPT inconclusive.
`Cc1cccc(NC(=O)c2ccccn2)c1C` gave HT1080 IDH1KD tx 9%, HT1080-NT tox 0%, DT40 TDP1 CPT inconclusive, KB-3-1 cytotox inactive, KB-V1 cytotox inactive and DT40 TDP1 no CPT inconclusive.
Screening Fc1ccc(-c2cc(C(F)(F)F)nc(NCc3ccccc3)n2)cc1 returned DT40 TDP1 CPT inconclusive, KB-3-1 cytotox inactive, KB-V1 cytotox inactive and DT40 TDP1 no CPT inconclusive.
FC(F)(F)c1cnc(N2CCN(C(=S)NCc3ccccc3)CC2)c(Cl)c1 was read as HT1080 IDH1KD tx inconclusive, HT1080-NT tox -33%, DT40 TDP1 CPT inconclusive, KB-3-1 cytotox inconclusive, KB-V1 cytotox inactive and DT40 TDP1 no CPT 21µM*.
`CCOc1ccc(NC(=O)c2cnn(-c3ccc(C)c(C)c3)c2C2CCN(C(=O)OC(C)(C)C)CC2)cc1` gave DT40 TDP1 CPT 16µM*, KB-3-1 cytotox inactive, KB-V1 cytotox inactive and DT40 TDP1 no CPT 16µM*.
COc1ccc2cc(CN(C(=O)Nc3ccccc3OC)C3CCCC3)c(=O)[nH]c2c1 was read as HT1080 IDH1KD tx inconclusive, HT1080-NT tox -16%, DT40 TDP1 CPT inconclusive, KB-3-1 cytotox inactive, KB-V1 cytotox inconclusive and DT40 TDP1 no CPT inconclusive.
For Cc1ccccc1S(=O)(=O)NC1OC(=O)C(Oc2ccccc2)=C1Br (configuration not stated) the results were HT1080 IDH1KD tx 18%, HT1080-NT tox 16%, DT40 TDP1 CPT -7%, KB-3-1 cytotox inactive, KB-V1 cytotox inactive and DT40 TDP1 no CPT 2%.
Cc1ccc(-c2cnc(C(O)c3ccc(Cl)c(Cl)c3)[nH]2)cc1 (configuration not stated) was read as HT1080 IDH1KD tx inconclusive, HT1080-NT tox inconclusive, DT40 TDP1 CPT inconclusive, KB-3-1 cytotox inactive, KB-V1 cytotox inactive and DT40 TDP1 no CPT 15µM*.
Screening COC(=O)[C@]12CCCCC=C1N(Cc1ccco1)C(=O)[C@H](CC(=O)NCc1ccc(OC)c(OC)c1)C2 returned HT1080 IDH1KD tx 10%, HT1080-NT tox inconclusive, DT40 TDP1 CPT inconclusive, KB-3-1 cytotox inactive, KB-V1 cytotox inactive and DT40 TDP1 no CPT inconclusive.
For CCOc1ccc(NS(=O)(=O)c2ccc(C(=O)N3CCCCC3)cc2)cc1 the results were HT1080 IDH1KD tx -19%, HT1080-NT tox -2%, DT40 TDP1 CPT 15µM*, KB-3-1 cytotox inconclusive, KB-V1 cytotox inactive and DT40 TDP1 no CPT 13µM*.
For CC1(C)Cc2c(cnn2-c2cccc(F)c2)C(NC(=O)CCN2CCCC2=O)C1 (configuration not stated) the results were HT1080 IDH1KD tx -2%, HT1080-NT tox -13%, DT40 TDP1 CPT -30%, KB-3-1 cytotox inactive, KB-V1 cytotox inactive and DT40 TDP1 no CPT -17%.
Screening CCCCN(C(=O)CCC(=O)Nc1cc(C)on1)C(C(=O)NC1CCCC1)c1ccc(OCC)cc1 (configuration not stated) returned HT1080 IDH1KD tx -11%, HT1080-NT tox -20%, DT40 TDP1 CPT inconclusive, KB-3-1 cytotox inactive, KB-V1 cytotox inactive and DT40 TDP1 no CPT 16µM*.
For S=c1[nH]nc(-c2ccccn2)n1/N=C/c1ccc(Br)s1 the results were HT1080 IDH1KD tx -7%, HT1080-NT tox -17%, DT40 TDP1 CPT 5%, KB-3-1 cytotox inactive, KB-V1 cytotox inactive and DT40 TDP1 no CPT -8%.
Screening CCNC(=O)Nc1ccc2c(c1)c(=O)n(C)n2CC=C(C)C returned HT1080 IDH1KD tx 12%, HT1080-NT tox 13%, DT40 TDP1 CPT -18%, KB-3-1 cytotox inactive, KB-V1 cytotox inactive and DT40 TDP1 no CPT -5%.
For O=C(Nc1ccc(-c2nc3ncccc3o2)cc1)c1ccc([N+](=O)[O-])o1 the results were HT1080 IDH1KD tx inconclusive, HT1080-NT tox inconclusive, DT40 TDP1 CPT 8.2µM*, KB-3-1 cytotox inconclusive, KB-V1 cytotox inactive and DT40 TDP1 no CPT 3.7µM*.
CC(C)COP(=O)(OCC(C)C)C(O)c1ccc(F)cc1 (configuration not stated) was read as HT1080 IDH1KD tx 11%, HT1080-NT tox 7%, DT40 TDP1 CPT -15%, KB-3-1 cytotox inactive, KB-V1 cytotox inactive and DT40 TDP1 no CPT -18%.
`Cc1ccc(S(=O)(=O)NN2C(=O)c3ccccc3NC2c2ccccn2)cc1` (configuration not stated) gave HT1080 IDH1KD tx 2%, HT1080-NT tox 2%, DT40 TDP1 CPT 3%, KB-3-1 cytotox inactive, KB-V1 cytotox inactive and DT40 TDP1 no CPT -11%.
For Cc1ccc(C)c(N2CCN(C(=O)C(Cc3ccccc3)n3cccc3)CC2)c1 (configuration not stated) the results were HT1080 IDH1KD tx -12%, HT1080-NT tox inconclusive, DT40 TDP1 CPT 23µM*, KB-3-1 cytotox inconclusive, KB-V1 cytotox inconclusive and DT40 TDP1 no CPT 23µM*.
Screening CNCc1c(OCc2ccccc2)ccc2ccccc12 returned HT1080 IDH1KD tx inconclusive, HT1080-NT tox -16%, DT40 TDP1 CPT inconclusive, KB-3-1 cytotox inactive, KB-V1 cytotox inactive and DT40 TDP1 no CPT inconclusive.
For COc1ccc(Cl)cc1NC(=O)CN(C)C(=O)c1ccc(-n2nc(C)cc2C)cc1 the results were HT1080 IDH1KD tx -1%, HT1080-NT tox -10%, DT40 TDP1 CPT 18µM*, KB-3-1 cytotox inactive, KB-V1 cytotox inactive and DT40 TDP1 no CPT 15µM*.
`Cc1ccc(/C=N/NC(=O)c2ccc3ccccc3c2)s1` gave HT1080 IDH1KD tx 2.3µM*, HT1080-NT tox inconclusive, DT40 TDP1 CPT 0.82µM*, KB-3-1 cytotox 5.8µM*, KB-V1 cytotox inconclusive and DT40 TDP1 no CPT 0.82µM*.
Screening COC(=O)c1c(-n2c(C)cc(C=O)c2C)sc2c1CCCC2 returned HT1080 IDH1KD tx -16%, HT1080-NT tox 10%, DT40 TDP1 CPT inconclusive, KB-3-1 cytotox inactive, KB-V1 cytotox inconclusive and DT40 TDP1 no CPT 22µM*.
